KinaseGlo FLuc – Kinase-Glo luciferase inhibition (counter-screen) | Q27757 | AID 1379 | Potency, µM (doses to about 38.3 µM), for the others: at the top dose activity change, negative = inhibition, hits mostly inhibitors | Kinase-Glo luciferase, ATP luminescence, 8 min | hit rate 0.28% among 200,000; further: nearly all actives have a fitted effect of over 60% in size
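Compound is pinned into ATP-containing buffer (10 uM ATP, imidazole pH 7.2, 7 mM MgCl2). Kinase-Glo luciferase reagent is then added. Light output is recorded following an 8-min room-temperature incubation.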
RORg inh – inhibitors of mouse ROR gamma transcriptional activity | P51450 | Drosophila S2 Gal4-RORgamma UAS-luciferase reporter, 20 h | Potency, µM (doses to about 53.6 µM), for the others: at the top dose activity change, negative = inhibition, most hits filed as inhibitors | hit rate 5.4% among 310,000 | AID 2551; further: nearly all actives have a fitted effect of over 60% in size
Target sequence (P51450 whole entry, looked up, the tested form may be a part): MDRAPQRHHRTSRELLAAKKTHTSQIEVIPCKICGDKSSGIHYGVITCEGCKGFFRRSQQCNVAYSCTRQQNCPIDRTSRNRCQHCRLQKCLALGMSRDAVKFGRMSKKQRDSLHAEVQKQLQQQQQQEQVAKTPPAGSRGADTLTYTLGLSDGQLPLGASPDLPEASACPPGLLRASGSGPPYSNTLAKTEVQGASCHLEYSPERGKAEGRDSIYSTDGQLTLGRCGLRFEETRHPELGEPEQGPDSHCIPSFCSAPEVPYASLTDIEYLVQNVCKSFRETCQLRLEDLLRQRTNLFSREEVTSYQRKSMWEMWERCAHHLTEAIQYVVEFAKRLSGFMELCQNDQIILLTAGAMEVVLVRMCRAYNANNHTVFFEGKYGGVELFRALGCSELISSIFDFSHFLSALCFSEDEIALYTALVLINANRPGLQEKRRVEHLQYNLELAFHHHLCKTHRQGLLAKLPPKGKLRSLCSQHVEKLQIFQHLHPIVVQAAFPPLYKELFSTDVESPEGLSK
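Stably transfected Drosophila Schneider cells are the test system, with ROR gamma fused to Gal4 and luciferase under UAS control; luminescence is read after 20 hr of 700 uM copper sulfate induction at ambient temperature.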
Gal4-VP16 FLuc – inhibits Gal4-VP16 luciferase reporter, ROR gamma counter-screen. Drosophila S2 Gal4-VP16 UAS-luciferase, luminescence, 20 h. Potency, µM (doses to about 53.6 µM), inactives show at the highest dose activity, negative = inhibition, actives largely listed as inhibitors. hit rate 3.5% among 310,000. AID 2546;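 further: Gal4-VP16 expression switched on by copper sulfate through the metallothionein promoter; nearly all actives have a fitted effect of over 50% in size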
Starred values were filed as active, the others as inactive; u = inconclusive; x = no result given; [ ] = remark or other dose. Shown are actives, neighbours in structure and some others; about 6.4% of the full set was active somewhere. The call rests on the fitted dose curve; in most records, active means well fitted curve in the direction sought with a large enough effect; inconclusive means small, poorly fitted or top-dose-only effect, or another doubt; inactive means no such curve, though single readings can be large; an effect the other way counts as inactive or inconclusive. On the % scale 0 is the no-effect control and ±100 the full control effect; potency means the concentration at half of the fitted maximal effect.

SMILES | KinaseGlo FLuc | RORg inh | Gal4-VP16 FLuc
CC(C)NC(=O)NC(=O)COC(=O)c1cccc(S(=O)(=O)N2CCCCC2)c1 | 0% | u | 0%
O=C1c2cccnc2-c2ncccc21 | -4% | -10% | 2%
COc1ccccc1Cn1c(=S)[nH]c2cc(C(=O)NCC3CCCO3)ccc2c1=O (configuration not stated) | 1% | 13µM* | u
Nc1nnc(SC2CC(=O)N(c3ccccc3)C2=O)s1 (configuration not stated) | -6% | 5µM* | 10µM*
Cc1ccc(C2=NS(=O)(=O)N(C)C(C(=O)N3CCOCC3)=C2)cc1 | x | 5% | -4%
CCNc1nc(NCC)nc(-n2nc(C)cc2C)n1 | -5% | 0.71µM* | 2.2µM*
Cc1[nH]c2ccccc2c1C(=O)C(=O)Nc1ccc2c(c1)OCO2 | x | u | 24%
COc1ccccc1N(CC(=O)NC(C)C)S(=O)(=O)c1cccs1 | 3% | 16% | -3%
COc1ccc(NC(=O)c2ccc(Cl)c(S(=O)(=O)NCC3CCCO3)c2)c(OC)c1 (configuration not stated) | x | 34% | -5%
O=C(NNC(=O)C1CC(=O)N(Cc2ccccc2)C1)c1ccc(Br)cc1 (configuration not stated) | x | 12% | 4%
CN(C(=O)c1cc2n(n1)C(C(F)(F)F)CC(c1ccco1)N2)c1ccc(OC(F)(F)F)cc1 (configuration not stated) | -1% | u | 18µM*
COC(=O)[C@H]1O[C@@H](c2cc(OC)c(C)c(OC)c2OCc2ccccc2)[C@H](C)[C@@H]2O[C@]12C | -3% | 19% | 6%
CC(OCC(O)CN(C)Cc1nc2ccccc2c(=O)[nH]1)c1ccc(Cl)cc1 (configuration not stated) | -4% | u | -12%
COC(=O)C(CC(C)C)NS(=O)(=O)c1ccccc1Br (configuration not stated) | x | u | 12%
C/C(=N\Nc1nc(C(C)(C)C)cs1)c1ccc(O)cc1 | x | u | 10µM*
CC1NC(=S)N(C2CCCCC2)C1=O (configuration not stated) | -2% | 11µM* | -5%
CCC(=O)N1N=C(c2ccc(NS(C)(=O)=O)cc2)CC1c1ccc(N(C)C)cc1 (configuration not stated) | 1% | 22% | u
O=C1Nc2ccccc2/C1=C/c1cnc(-c2ccccc2)[nH]1 | x | 21% | 12%
CSCCC1NC(=O)N(C(C)C(=O)Nc2cc(Cl)cc(Cl)c2)C1=O (configuration not stated) | 0% | 18% | 6%
C=CCn1c(CCC)nc2ccccc21 | -1% | -2% | -7%
CCSc1nnc(NC(=O)CSc2nccn2-c2cccc(C)c2)s1 | -1% | 11µM* | u
COc1ccccc1C(=O)Nc1cc(-c2ccc(C)cc2)no1 | x | 19% | 29%
O=c1cc(CSc2ccccc2)nc(-c2ccncc2)[nH]1 | 0% | -14% | -8%
N#Cc1ccc(C(=O)Nc2nnc(-c3ccccn3)o2)cc1 | x | 1.3µM* | 0.89µM*
COC(=O)C1(C(C[N+](=O)[O-])c2ccc(C)cc2)C(=O)NCC1c1ccco1 (configuration not stated) | x | 35% | -13%
SMILES | KinaseGlo FLuc | RORg inh | Gal4-VP16 FLuc
Cc1cc(C)cc(NC(=O)CSc2nc(CSc3ccc(Cl)cc3)cc(=O)[nH]2)c1 | x | 17% | -12%
O=C(Nc1cccc(Cl)c1)N(Cc1nc2ccccc2c(=O)[nH]1)C1CCCC1 | -6% | 14µM* | u
Cc1ccccc1-c1nn(-c2ccc(F)cc2F)cc1CNCCN(C)C | -1% | u | 2%
COc1ccccc1CNC(=O)c1ccccc1OCc1ccc(F)cc1 | 2% | 29% | -2%
CC(/C=N/NC(=O)c1n[nH]c2c1CCC2)=C\c1ccccc1 | -2% | -13% | -4%
CCCCNC(=O)[C@@H]1CSC2c3ccccc3C(=O)N21 (some centres not stated) | x | 11% | 0%
Nc1cccnc1S(=O)(=O)c1ccccc1 | x | 12% | -1%
COc1cccc(NC(=O)CN2C(=O)CSc3ccc(S(=O)(=O)N4CCCCC4)cc32)c1 | x | 10% | -3%
COc1ccc(C(C)NC(=S)NCc2ccc(F)cc2)cc1 (configuration not stated) | x | 5.6µM* | 1µM*
CCc1ccc(Nc2nnc(SCC(=O)Nc3cccnc3Cl)s2)cc1 | x | 11µM* | u
O=C(NC1C2CC3CC(C2)CC1C3)C1CC1 (configuration not stated) | -3% | 32% | -9%
CN(C)C(=S)c1ccc2ccccc2n1 | -5% | -3% | 2%
Cc1nc([N+](=O)[O-])c(Br)n1CC(=O)c1cccc([N+](=O)[O-])c1 | 6% | 1% | -7%
CCC(C)c1ccccc1NC(=O)c1cccnc1 (configuration not stated) | 0% | 11µM* | 11%
Cc1cc(C)n2nc(CC(=O)NCc3ccccc3Cl)nc2n1 | x | 20% | -1%
CC(C)Oc1ccccc1C1CC(=O)Nc2cc3c(cc21)OCO3 (configuration not stated) | -6% | u | 13µM*
CCc1nc(N2CCCCC2)c2oc3ccccc3c2n1 | -1% | 16µM* | -23%
Cc1ccc2nc(Nc3nc(=O)c4ccccc4n3C)nc(C)c2c1 | -2% | 0.79µM* | 1µM*
Cc1ccc(S(=O)(=O)Nc2cc(-c3nn(C)c(=O)c4ccccc34)ccc2N2CCOCC2)cc1 | 0% | -28% | -1%
S=C(NCCN1CCOCC1)Nc1cccc2ccccc12 | -3% | u | u
O=C(NNC1=NS(=O)(=O)c2ccccc21)c1ccccc1Cl | 1% | -19% | -15%
FC(F)(F)c1cccc(NC(=S)NCc2ccccc2)c1 | -2% | 4.5µM* | 13µM*
O=C(Nc1ccc(S(=O)(=O)N2CCOCC2)cc1)c1cccs1 | -3% | 30% | -17%
COC(=O)c1ccc(C)c(NC(=S)NCc2ccc(Cl)cc2)c1 | 4% | 8.9µM* | 14µM*
CCn1c(COc2ccc(C(C)C)cc2)nnc1SCC(=O)Nc1nccs1 | -5% | 11µM* | u
SMILES | KinaseGlo FLuc | RORg inh | Gal4-VP16 FLuc
CO[C@@H]1/C=C\O[C@]2(C)Oc3c(C)c(O)c4c(O)c(c(CN5CCN(C)CC5)c(O)c4c3C2=O)NC(=O)/C(C)=C\C=C[C@@H](C)[C@@H](O)[C@H](C)[C@@H](O)C(C)[C@H](OC(C)=O)[C@@H]1C (some centres not stated) | -2%[7.66 µM] | x | x
S=c1[nH]nc(COc2ccccc2)n1/N=C/C(Cl)=C/c1ccccc1 | -5% | 7.9µM* | u
COC(=O)C/C=C/[C@@H](C)[C@@H](Cc1ccccc1Br)OC | 1% | -7% | 1%
CC(C)N(C(=S)Nc1cccnc1)c1ccccc1 | x | -3% | -1%
Cc1ccc(C)c(N2CCN(CCCc3ccccc3)CC2)c1 | x | -5% | 5%
COc1cccc(C2=NN(C(=O)c3ccco3)C(O)(C(F)(F)F)C2)c1 (configuration not stated) | 2% | 5.6µM* | u
CNc1oc(-c2ccc(Cl)cc2)nc1P(=O)(c1ccccc1)c1ccccc1 | 6% | 28% | -14%
CC(=Nc1ccc(O)cc1)c1sc2ccccc2c1O | -2% | 19% | -11%[0.365 µM]
COc1ccc(-c2oc3ncnc(NCCCN4CCOCC4)c3c2-c2ccc(OC)cc2)cc1 | 3% | u | 16µM*
CSc1ncccc1C(=O)NC1CC(C)(C)Cc2c1cnn2-c1ccccc1C (configuration not stated) | x | -8% | u
Cc1cc(C)n(-c2ccc([N+](=O)[O-])cc2-c2nn[nH]n2)n1 | 3% | 0% | 2%
